# From PubChem BioAssay
# Values without a mark were called inactive. For some assays here: Measured potencies and affinities stand elsewhere. This is one part of the list. Active and inactive are the calls of the source.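 Rule for the calls, unless noted: active = calcium signal ratio cut to more than 3 SD under the fully stimulated control mean yet still positive, in both repeats and the primary screen; inactive = the rest.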
# Assays:
# [1] = system: TRPC4 beta (transient receptor potential cation channel C4), mouse; assay: TRPC4 cation channel opening, retest – cell-based, Fluo4 calcium, HEK293 TRPC4beta/mu-opioid, duplicates, 10 µM, confirmation (AID 2426;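 active = fluorescence ratio normalized to control raised more than 50% in primary screen plus both repeat runs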); conditions: Fluo4 calcium fluorescence, at 10 µM; stronger effect = higher value
# [2] = system: transient receptor potential cation channel C4 beta (TRPC4), mouse; assay: TRPC4 cation channel opening, second retest – cell-based, second round, Fluo4, HEK293 TRPC4beta/mu-opioid, 1 µM, confirmation (AID 2461;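 active = primary screen active and over 50% activation in each of two duplicate runs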); conditions: Fluo4 calcium fluorescence, at 1 µM; stronger effect = higher value
# [3] = system: TRPC4 (transient receptor potential cation channel C4 beta), mouse; assay: potentiation of DAMGO EC20 TRPC4 response – cell-based, second round, Fluo-4, HEK293 TRPC4beta/mu-opioid, 1 µM, confirmation (AID 2554;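 active = primary screen hit whose fluorescence ratio, in both repeats, exceeds the weak agonist control mean by 3 SD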); conditions: DAMGO EC20, Fluo-4 calcium flux, at 1 µM; stronger effect = higher value
# [4] = system: TRPC4 beta (transient receptor potential cation channel C4), mouse; assay: potentiation of DAMGO EC20 TRPC4 response – cell-based, Fluo-4, HEK293 TRPC4beta/mu-opioid, confirmation (AID 2555;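 active = primary screen hit whose calcium fluorescence ratio, in both repeats, exceeds the weak agonist control mean by 3 SD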); conditions: DAMGO EC20, Fluo-4 calcium flux, at 10 µM; stronger effect = higher value
# [5] = target: Short transient receptor potential channel 4 (Mus musculus) (UniProt Q9QUQ5); assay: blockers of DAMGO-evoked TRPC4 calcium flux – cell-based, Fluo4, HEK293 TRPC4beta/mu-opioid, confirmation (AID 2636;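 active = calcium signal cut by more than 3 SD below the full-agonist control yet still positive, in both repeats and the earlier primary screen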); conditions: at 10 µM; stronger effect = higher value
# Short transient receptor potential channel 4 (Mus musculus), sequence (Q9QUQ5 whole entry, looked up): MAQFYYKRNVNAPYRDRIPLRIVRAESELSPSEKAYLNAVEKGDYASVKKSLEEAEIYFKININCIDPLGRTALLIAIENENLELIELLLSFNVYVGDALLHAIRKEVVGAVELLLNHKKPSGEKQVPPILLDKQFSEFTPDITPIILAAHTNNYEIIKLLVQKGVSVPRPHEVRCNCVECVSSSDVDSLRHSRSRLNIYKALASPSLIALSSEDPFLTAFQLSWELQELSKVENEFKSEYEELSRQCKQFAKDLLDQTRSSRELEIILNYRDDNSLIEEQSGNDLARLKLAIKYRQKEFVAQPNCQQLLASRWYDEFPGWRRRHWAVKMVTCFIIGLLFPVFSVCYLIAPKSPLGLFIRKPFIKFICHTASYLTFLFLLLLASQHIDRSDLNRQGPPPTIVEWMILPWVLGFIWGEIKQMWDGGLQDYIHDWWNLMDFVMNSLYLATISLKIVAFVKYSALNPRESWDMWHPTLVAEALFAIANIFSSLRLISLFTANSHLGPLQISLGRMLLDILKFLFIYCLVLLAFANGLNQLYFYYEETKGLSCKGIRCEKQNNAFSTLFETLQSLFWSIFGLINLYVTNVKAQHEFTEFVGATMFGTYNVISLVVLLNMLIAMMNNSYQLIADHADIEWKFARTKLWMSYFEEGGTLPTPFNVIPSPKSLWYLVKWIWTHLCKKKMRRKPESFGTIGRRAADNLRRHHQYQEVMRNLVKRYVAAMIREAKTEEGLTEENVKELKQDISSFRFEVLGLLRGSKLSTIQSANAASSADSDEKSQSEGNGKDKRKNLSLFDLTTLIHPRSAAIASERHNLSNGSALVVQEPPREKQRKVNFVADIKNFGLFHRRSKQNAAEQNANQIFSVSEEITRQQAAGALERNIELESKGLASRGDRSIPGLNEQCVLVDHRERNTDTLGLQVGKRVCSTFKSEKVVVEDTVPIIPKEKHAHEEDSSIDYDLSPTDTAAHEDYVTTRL
# [6] = target: Short transient receptor potential channel 4 (Mus musculus) (UniProt Q9QUQ5); assay: blockers of DAMGO-evoked TRPC4 calcium flux – cell-based, second round, Fluo4, HEK293 TRPC4beta/mu-opioid, 1 µM, confirmation (AID 2637); conditions: at 1 µM; stronger effect = higher value
# [7] = target: Short transient receptor potential channel 4 (Mus musculus) (UniProt Q9QUQ5); assay: calcium entry via TRPC4 opening agents – cell-based, HEK293 TRPC4/mu-opioid, Fluo-4 calcium, dose response (AID 434937;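 active = primary screen activator hit with a dose response curve and TRPC4 channel activation at any tested dose; inactive = no activation, no dose response, or not a primary hit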)
# [8] = target: Short transient receptor potential channel 4 (Mus musculus) (UniProt Q9QUQ5); assay: potentiation of DAMGO-evoked TRPC4 calcium signal – cell-based, HEK293 TRPC4/mu-opioid, Fluo-4 calcium, EC20 DAMGO, dose response (AID 434941;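 active = earlier screen potentiator hit that boosts the TRPC4 ion channel at some dose, with a dose response; inactive = no potentiation, no dose response, or not a prior hit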;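 note: calcium entry triggered by an EC20 dose of DAMGO at the co-expressed mu-opioid receptor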)
# [9] = target: Short transient receptor potential channel 4 (Mus musculus) (UniProt Q9QUQ5); assay: block of DAMGO-driven TRPC4 calcium entry – cell-based, HEK293 TRPC4/mu-opioid, Fluo-4 calcium, dose response (AID 434942;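 active = primary screen inhibitor hit that blocks the TRPC4 channel at some tested dose, yielding a dose curve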)
# [10] = target: Short transient receptor potential channel 6 (Mus musculus) (UniProt Q61143); assay: TRPC6 blockade by TRPC4 inhibitor hits – cell-based, HEK293, membrane potential dye, duplicate, selectivity assay for TRPC4 inhibitor project, confirmation (AID 434948;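 active = active in primary screen and both duplicates, each dropping signal beyond three positive-control SD with fluorescence still positive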); conditions: HEK293 TRPC6, membrane potential dye fluorescence, at 10 µM, stimulated with maximal-effect acetylcholine; stronger effect = higher value
# Short transient receptor potential channel 6 (Mus musculus), sequence (Q61143 whole entry, looked up): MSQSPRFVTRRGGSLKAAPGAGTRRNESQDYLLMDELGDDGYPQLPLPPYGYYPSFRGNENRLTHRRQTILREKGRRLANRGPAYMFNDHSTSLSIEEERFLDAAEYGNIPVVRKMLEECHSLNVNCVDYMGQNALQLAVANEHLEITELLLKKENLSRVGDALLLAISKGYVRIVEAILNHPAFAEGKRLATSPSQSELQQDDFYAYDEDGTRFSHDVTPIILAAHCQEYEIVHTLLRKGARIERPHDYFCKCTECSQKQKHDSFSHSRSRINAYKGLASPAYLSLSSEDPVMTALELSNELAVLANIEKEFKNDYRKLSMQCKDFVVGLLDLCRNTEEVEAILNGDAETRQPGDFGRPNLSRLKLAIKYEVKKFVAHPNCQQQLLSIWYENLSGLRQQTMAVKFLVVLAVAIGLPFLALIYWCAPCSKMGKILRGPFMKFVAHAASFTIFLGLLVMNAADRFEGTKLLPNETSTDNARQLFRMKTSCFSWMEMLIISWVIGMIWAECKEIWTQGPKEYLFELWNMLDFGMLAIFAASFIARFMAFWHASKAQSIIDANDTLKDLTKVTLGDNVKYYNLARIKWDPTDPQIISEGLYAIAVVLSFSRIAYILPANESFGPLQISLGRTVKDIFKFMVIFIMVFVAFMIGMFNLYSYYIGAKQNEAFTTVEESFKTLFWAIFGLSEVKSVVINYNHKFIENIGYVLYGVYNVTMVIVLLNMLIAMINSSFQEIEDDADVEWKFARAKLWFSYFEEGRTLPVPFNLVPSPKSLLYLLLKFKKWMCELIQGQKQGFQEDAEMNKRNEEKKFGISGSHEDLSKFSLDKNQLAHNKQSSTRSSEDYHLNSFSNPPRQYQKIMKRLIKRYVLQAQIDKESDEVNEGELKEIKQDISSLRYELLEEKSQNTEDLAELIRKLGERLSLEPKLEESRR
# [11] = target: Short transient receptor potential channel 6 (Mus musculus) (UniProt Q61143); assay: TRPC6 opening by TRPC4 activator hits – cell-based, HEK293, membrane potential dye, duplicate, selectivity assay for TRPC4 activator project, confirmation (AID 434950;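 active = membrane potential signal rise above negative control mean plus 3 SD in both duplicates, also active in the earlier TRPC4 screen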); conditions: HEK293 TRPC6, membrane potential fluorescence, at 10 µM; activation: stronger effect = higher value; outcome: activation
# [12] = target: Short transient receptor potential channel 6 (Mus musculus) (UniProt Q61143); assay: positive modulators of mouse TRPC6 channel – HEK293 cells, membrane potential dye, duplicate, selectivity assay for TRPC4 potentiator project, confirmation (AID 434952;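 active = compound raising the membrane signal above positive-control mean plus 3 SD in both repeats, and a primary screen hit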); conditions: HEK293 TRPC6, membrane potential dye fluorescence, at 10 µM, maximal acetylcholine added after compound; stronger effect = higher value
# [13] = target: Short transient receptor potential channel 4 (Mus musculus) (UniProt Q9QUQ5); assay: calcium flux activators in TRPC4/5HT1a cells, counter-screen for TRPC4 activator project, cell-based, second counter screen, HEK293 TRPC4/5HT1a, Fluo-4 (AID 434977;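 active = calcium signal rise above buffer-control mean plus 5 SD in both duplicates, and also a hit in the primary screen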); conditions: Fluo-4 calcium flux, at 10 µM; stronger effect = higher value
# [14] = serotonin-gated TRPC4 signal block – cell-based, second counter screen, HEK293 TRPC4/5HT1a, Fluo-4, counter-screen for TRPC4 inhibitor project, confirmation (AID 434978;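 active = primary screen active whose calcium signal fell more than 3 SD beyond the full-serotonin control mean in both duplicate plates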;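 note: serotonin given first at submaximal then at maximal dose after compound preincubation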); conditions: Fluo-4 calcium flux, at 10 µM, serotonin added to trigger calcium flux; stronger effect = higher value
# [15] = system: TRPC4 (mouse), co-expressed with 5HT1a in HEK293; assay: enhancement of serotonin-evoked TRPC4 response – cell-based, second counter screen, HEK293 TRPC4/5HT1a, Fluo-4, counter-screen for TRPC4 potentiator project, confirmation (AID 434979;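 active = signal rise over 3 SD above mean of control wells given weak agonist, in both repeats and first screen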); conditions: Fluo-4 calcium flux, at 10 µM, serotonin added at its EC20 dose; stronger effect = higher value
# [16] = nonspecific calcium rise without TRPC4 – cell-based, HEK293 mu-opioid receptor line, counter-screen for TRPC4 activator project, confirmation (AID 449723;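 active = hit in primary screen, with calcium signal over 5 SD above buffer well mean in both duplicates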;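 note: counter screen cells carry the mu-opioid receptor alone and lack TRPC4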); conditions: HEK293 mu-opioid cells, Fluo-4 calcium fluorescence, at 10 µM; stronger effect = higher value
# [17] = nonspecific potentiation of DAMGO calcium response – cell-based, HEK293 mu-opioid receptor line, counter-screen for TRPC4 allosteric potentiator project, confirmation (AID 449724;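 active = calcium signal rise more than 3 SD above the low-dose agonist control mean, in both duplicate plates and the primary screen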); conditions: HEK293 mu-opioid receptor cells, Fluo-4 calcium flux, at 10 µM, compound added before EC20 DAMGO stimulus; stronger effect = higher value
# [18] = parental CHO-K1 cell activation, no KCNQ2 – FluxOR thallium flux, duplicate, counter-screen for KCNQ2 potentiator project, confirmation (AID 2282;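 active = signal rise of at least 3 SD above the untreated control mean, in both duplicate wells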;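 note: counter screen of KCNQ2 potentiator hits so any rise reflects channel-independent effects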); conditions: parental CHO-K1 cells, FluxOR thallium flux fluorescence; at 10 µM; stronger effect = higher value; zero = vehicle mean+3SD, 100% = vehicle-minus-blank window
# [19] = target: Potassium voltage-gated channel subfamily KQT member 1 (Homo sapiens) (UniProt P51787); assay: KCNQ1 activation in stable CHO cells – cell-based, FluxOR thallium flux, selectivity assay for KCNQ2 potentiator project, confirmation (AID 2283;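 active = fluorescence ratio rise of at least 3 SD of vehicle wells above their mean, in both replicate wells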;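 note: 0% = vehicle mean plus 3 SD and 100% = vehicle minus unstimulated blank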); conditions: FluxOR thallium flux fluorescence, at 10 µM, stronger effect = higher value, beyond 3SD, as % of vehicle-control signal
# Potassium voltage-gated channel subfamily KQT member 1 (Homo sapiens), sequence (P51787 whole entry, looked up): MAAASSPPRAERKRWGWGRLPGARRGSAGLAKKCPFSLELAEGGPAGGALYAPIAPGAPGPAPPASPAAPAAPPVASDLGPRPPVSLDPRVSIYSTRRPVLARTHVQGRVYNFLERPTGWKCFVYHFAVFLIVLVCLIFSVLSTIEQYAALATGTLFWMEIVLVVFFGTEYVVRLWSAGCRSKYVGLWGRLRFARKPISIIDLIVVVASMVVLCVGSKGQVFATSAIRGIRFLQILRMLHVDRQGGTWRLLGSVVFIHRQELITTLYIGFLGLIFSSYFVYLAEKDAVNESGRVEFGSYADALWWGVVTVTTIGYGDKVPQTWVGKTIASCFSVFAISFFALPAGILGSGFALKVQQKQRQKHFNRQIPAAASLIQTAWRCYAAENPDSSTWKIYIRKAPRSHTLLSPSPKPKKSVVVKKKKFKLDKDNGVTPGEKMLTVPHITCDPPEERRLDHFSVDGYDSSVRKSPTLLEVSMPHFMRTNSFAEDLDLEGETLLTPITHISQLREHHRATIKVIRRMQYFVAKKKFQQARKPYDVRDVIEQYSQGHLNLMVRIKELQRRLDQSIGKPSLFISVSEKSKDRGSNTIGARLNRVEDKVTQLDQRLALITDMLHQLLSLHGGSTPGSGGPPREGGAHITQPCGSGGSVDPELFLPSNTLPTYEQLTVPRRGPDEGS
# [20] = target: Potassium voltage-gated channel subfamily KQT member 2 (Rattus norvegicus) (UniProt O88943); assay: KCNQ2 potassium channel activity enhancers – cell-based, CHO, FluxOR thallium flux, duplicate, confirmation (AID 2287;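 active = fluorescence ratio rising 3 SD or more over the vehicle control mean in both replicates, plus primary screen hit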;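 note: peak minus minimum thallium fluorescence divided by baseline after K/Tl stimulus; 0% = vehicle mean plus 3 SD and 100% = vehicle minus unstimulated blank difference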); conditions: CHO-KCNQ2 cells, FluxOR thallium flux fluorescence; at 10 µM; stronger effect = higher value
# Potassium voltage-gated channel subfamily KQT member 2 (Rattus norvegicus), sequence (O88943 whole entry, looked up): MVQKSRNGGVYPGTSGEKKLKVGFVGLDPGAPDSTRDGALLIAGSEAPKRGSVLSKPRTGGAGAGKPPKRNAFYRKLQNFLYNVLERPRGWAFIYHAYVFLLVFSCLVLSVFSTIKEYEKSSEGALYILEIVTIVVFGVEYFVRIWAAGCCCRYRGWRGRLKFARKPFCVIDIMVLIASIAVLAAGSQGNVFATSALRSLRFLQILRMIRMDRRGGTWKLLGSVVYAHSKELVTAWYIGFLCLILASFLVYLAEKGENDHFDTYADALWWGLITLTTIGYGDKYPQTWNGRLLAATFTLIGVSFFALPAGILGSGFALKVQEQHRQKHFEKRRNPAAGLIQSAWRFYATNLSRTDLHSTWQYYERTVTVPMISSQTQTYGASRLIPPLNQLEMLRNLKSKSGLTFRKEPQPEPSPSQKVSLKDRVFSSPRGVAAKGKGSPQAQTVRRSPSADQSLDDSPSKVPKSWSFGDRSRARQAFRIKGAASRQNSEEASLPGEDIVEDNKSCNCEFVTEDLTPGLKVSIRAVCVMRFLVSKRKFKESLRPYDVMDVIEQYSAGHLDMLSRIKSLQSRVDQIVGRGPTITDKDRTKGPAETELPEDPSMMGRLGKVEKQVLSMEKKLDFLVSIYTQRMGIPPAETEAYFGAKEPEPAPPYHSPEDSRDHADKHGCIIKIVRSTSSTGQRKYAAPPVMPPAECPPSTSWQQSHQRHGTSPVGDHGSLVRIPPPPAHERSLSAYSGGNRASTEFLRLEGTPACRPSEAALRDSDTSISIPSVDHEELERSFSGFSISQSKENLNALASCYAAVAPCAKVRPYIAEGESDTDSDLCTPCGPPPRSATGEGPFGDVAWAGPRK
structure (smiles),measurement,setting,value
CN1CCN(S(=O)(=O)c2ccc(Br)c3ccccc23)CC1,outcome,[1],inactive
same,outcome,[2],inactive
same,outcome,[3],inactive
same,outcome,[4],inactive
same,outcome,[5],inactive
same,outcome,[6],inactive
same,outcome,[7],inactive
same,outcome,[8],inactive
same,outcome,[9],inactive
same,outcome,[10],inactive
same,outcome,[11],inactive
same,outcome,[12],inactive
same,outcome,[13],inactive
same,outcome,[14],inactive
same,potentiation,[15],26.5% (active)
same,outcome,[16],inactive
same,outcome,[17],inactive
CC1(C)CN=c2s/c(=C\c3ccc(Cl)cc3)c(=O)n2C1,outcome,[1],inactive
same,outcome,[2],inactive
same,outcome,[3],inactive
same,outcome,[4],inactive
same,outcome,[5],inactive
same,outcome,[6],inactive
same,outcome,[7],inactive
same,outcome,[8],inactive
same,outcome,[9],inactive
same,outcome,[10],inactive
same,outcome,[11],inactive
same,outcome,[12],inactive
same,outcome,[13],inactive
same,outcome,[14],inactive
same,potentiation,[15],25.3% (active)
same,outcome,[16],inactive
same,outcome,[17],inactive
CN(C)CCCNc1ncnc2c1cnn2Cc1ccccc1Cl,outcome,[1],inactive
same,outcome,[2],inactive
same,outcome,[3],inactive
same,potentiation,[4],15% (active)
same,outcome,[5],inactive
same,outcome,[6],inactive
same,outcome,[7],inactive
same,outcome,[8],inactive
same,outcome,[9],inactive
same,outcome,[10],inactive
same,outcome,[11],inactive
same,outcome,[12],inactive
same,outcome,[13],inactive
same,outcome,[14],inactive
same,potentiation,[15],19.8% (active)
same,outcome,[16],inactive
same,outcome,[17],inactive
CC(Nc1nc(N2CCCC2)nc2ccccc12)c1ccccc1 (stereo not given),outcome,[1],inactive
same,outcome,[2],inactive
same,outcome,[3],inactive
same,outcome,[4],inactive
same,outcome,[5],inactive
same,outcome,[6],inactive
same,outcome,[7],inactive
same,outcome,[8],inactive
same,outcome,[9],inactive
same,outcome,[10],inactive
same,outcome,[11],inactive
same,outcome,[12],inactive
same,outcome,[13],inactive
same,outcome,[14],inactive
same,outcome,[15],inactive
same,outcome,[16],inactive
same,outcome,[17],inactive
CCCCOc1ccc(CSC(=N)N)cc1[N+](=O)[O-],outcome,[1],inactive
same,outcome,[2],inactive
same,outcome,[3],inactive
same,outcome,[4],inactive
same,outcome,[5],inactive
same,outcome,[6],inactive
same,outcome,[7],inactive
same,outcome,[8],inactive
same,outcome,[9],inactive
same,outcome,[10],inactive
same,outcome,[11],inactive
same,outcome,[12],inactive
same,outcome,[13],inactive
same,outcome,[14],inactive
same,potentiation,[15],22.3% (active)
same,outcome,[16],inactive
same,outcome,[17],inactive
CCCC1C(=O)Nc2ccccc2N1C(=O)c1ccc(C(C)(C)C)cc1 (stereo not given),outcome,[1],inactive
same,outcome,[2],inactive
same,outcome,[3],inactive
same,outcome,[4],inactive
same,outcome,[5],inactive
same,outcome,[6],inactive
same,outcome,[7],inactive
same,outcome,[8],inactive
same,outcome,[9],inactive
same,outcome,[10],inactive
same,outcome,[11],inactive
same,outcome,[12],inactive
same,outcome,[13],inactive
same,outcome,[14],inactive
same,potentiation,[15],30.4% (active)
same,outcome,[16],inactive
same,outcome,[17],inactive
Cc1cc(C(=O)OCC(=O)Nc2ccc(F)c(F)c2)c(C)o1,activity increase over 3SD of controls,[18],-17.5%
same,activation over 3SD threshold,[19],-23.1%
same,"potentiation, less the hit threshold",[20],17.6% (active)
O=C(NN/C(=N/S(=O)(=O)c1ccc(Cl)cc1)c1ccccc1)c1cccc(Cl)c1,outcome,[1],inactive
same,outcome,[2],inactive
same,outcome,[3],inactive
same,outcome,[4],inactive
same,inhibition,[5],70% (active)
same,outcome,[6],inactive
same,outcome,[7],inactive
same,outcome,[8],inactive
same,outcome,[9],inactive
same,outcome,[10],inactive
same,outcome,[11],inactive
same,outcome,[12],inactive
same,outcome,[13],inactive
same,outcome,[14],inactive
same,outcome,[15],inactive
same,outcome,[16],inactive
same,outcome,[17],inactive
NCC(c1ccc(Cl)cc1Cl)c1c[nH]c2ccccc12 (stereo not given),outcome,[1],inactive
same,outcome,[2],inactive
same,outcome,[3],inactive
same,outcome,[4],inactive
same,outcome,[5],inactive
same,outcome,[6],inactive
same,outcome,[7],inactive
same,outcome,[8],inactive
same,outcome,[9],inactive
same,outcome,[10],inactive
same,outcome,[11],inactive
same,outcome,[12],inactive
same,outcome,[13],inactive
same,outcome,[14],inactive
same,potentiation,[15],18.9% (active)
same,outcome,[16],inactive
same,outcome,[17],inactive
COc1ccc(CCN(C)C(=O)c2cc(S(=O)(=O)N3CCCCC3)ccc2Cl)cc1OC,outcome,[1],inactive
same,outcome,[2],inactive
same,outcome,[3],inactive
same,outcome,[4],inactive
same,outcome,[5],inactive
same,outcome,[6],inactive
same,outcome,[7],inactive
same,outcome,[8],inactive
same,outcome,[9],inactive
same,outcome,[10],inactive
same,outcome,[11],inactive
same,outcome,[12],inactive
same,outcome,[13],inactive
same,outcome,[14],inactive
same,outcome,[15],inactive
same,outcome,[16],inactive
same,outcome,[17],inactive
NC(=S)N/N=C1/CCSc2ccc3ccccc3c21,outcome,[1],inactive
same,outcome,[2],inactive
same,outcome,[3],inactive
same,potentiation,[4],25% (active)
same,outcome,[5],inactive
same,outcome,[6],inactive
same,outcome,[7],inactive
same,outcome,[8],inactive
same,outcome,[9],inactive
same,outcome,[10],inactive
same,outcome,[11],inactive
same,outcome,[12],inactive
same,outcome,[13],inactive
same,outcome,[14],inactive
same,potentiation,[15],18.7% (active)
same,outcome,[16],inactive
same,outcome,[17],inactive
Cc1cc2oc(C(=O)N(Cc3ccco3)C3CCS(=O)(=O)C3)cc(=O)c2cc1Cl (stereo not given),outcome,[1],inactive
same,outcome,[2],inactive
same,outcome,[3],inactive
same,potentiation,[4],66% (active)
same,outcome,[5],inactive
same,outcome,[6],inactive
same,outcome,[7],inactive
same,outcome,[8],inactive
same,outcome,[9],inactive
same,outcome,[10],inactive
same,outcome,[11],inactive
same,outcome,[12],inactive
same,outcome,[13],inactive
same,outcome,[14],inactive
same,potentiation,[15],70.9% (active)
same,outcome,[16],inactive
same,outcome,[17],inactive
CC(=O)NNC(=O)c1csc(Cc2c(Cl)sc3ccc(Cl)cc23)n1,activity increase over 3SD of controls,[18],26.3% (active)
same,activation over 3SD threshold,[19],-5%
same,"potentiation, less the hit threshold",[20],12.3% (active)
C=CCNC(=O)C(=O)NCC1CCCN1S(=O)(=O)c1cccs1 (stereo not given),outcome,[1],inactive
same,outcome,[2],inactive
same,outcome,[3],inactive
same,outcome,[4],inactive
same,outcome,[5],inactive
same,outcome,[6],inactive
same,outcome,[7],inactive
same,outcome,[8],inactive
same,outcome,[9],inactive
same,outcome,[10],inactive
same,outcome,[11],inactive
same,outcome,[12],inactive
same,outcome,[13],inactive
same,outcome,[14],inactive
same,potentiation,[15],11.2% (active)
same,outcome,[16],inactive
same,outcome,[17],inactive
Cc1cc2nc(CSc3ccc(Cl)cc3)cc(=O)n2[nH]1,outcome,[1],inactive
same,outcome,[2],inactive
same,outcome,[3],inactive
same,outcome,[4],inactive
same,outcome,[5],inactive
same,outcome,[6],inactive
same,outcome,[7],inactive
same,outcome,[8],inactive
same,outcome,[9],inactive
same,outcome,[10],inactive
same,outcome,[11],inactive
same,outcome,[12],inactive
same,outcome,[13],inactive
same,outcome,[14],inactive
same,outcome,[15],inactive
same,outcome,[16],inactive
same,outcome,[17],inactive
CC(C)(C)C1CCC(C(=O)NCC(c2cccs2)N2CCOCC2)CC1 (stereo not given),activity increase over 3SD of controls,[18],-27.5%
same,activation over 3SD threshold,[19],-18.7%
same,"potentiation, less the hit threshold",[20],13.3% (active)
